# According to PMC7862700, “An all-to-all approach to the identification of sequence-specific readers for epigenetic DNA modifications on cytosine”:
# Experiments:
# Assay in all cases: DAPPL (digital affinity profiling via proximity ligation, sequencing); 10 mM Tris-HCl pH 7.5, 50 mM NaCl, 1 mM DTT, 4% glycerol, room temperature, 30 min; GST-TFs on glutathione beads, 16-mer random dsDNA library, 0.1% formaldehyde crosslink after washing; high values mean tight binding
# FEV = target: T1, FEV (Homo sapiens, UniProt Q99581 1-238); conditions: protein: recombinant; tags: N-terminal GST; dsDNA, one strand shown
# T1 sequence: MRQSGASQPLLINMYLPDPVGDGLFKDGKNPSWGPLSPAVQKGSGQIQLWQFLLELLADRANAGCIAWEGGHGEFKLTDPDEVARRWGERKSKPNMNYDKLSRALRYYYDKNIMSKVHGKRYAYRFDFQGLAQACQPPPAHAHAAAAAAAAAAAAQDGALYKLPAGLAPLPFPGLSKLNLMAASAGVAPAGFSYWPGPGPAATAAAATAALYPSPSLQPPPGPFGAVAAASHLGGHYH
# Method in brief: (§1)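 In yeast, human transcription factors were expressed with a GST fusion, then pulled down on glutathione beads and given DNA barcodes. Pooled with a tag-only sample, they were exposed to 200 nmole of a 16-mer random double-stranded DNA library (Tris/NaCl/DTT/glycerol buffer, room temperature, 30 min), washed, crosslinked with 0.1% formaldehyde, proximity-ligated using BsaI/T4 ligase for 1 h at 37 °C, PCR-amplified and read on an Illumina NextSeq500. Each hexamer's frequency of reads for a factor, divided by the matching frequency for the tag-only sample, gives the binding signal.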
# ETV5 = ETV5 (Homo sapiens, UniProt P41161 1-510); conditions: protein: recombinant; tags: N-terminal GST; dsDNA, one strand shown
# Method in brief: as §1
# HSF1 = HSF1 (Homo sapiens, UniProt Q00613 1-529); conditions: protein: recombinant; tags: N-terminal GST; chain copies: 3; dsDNA, one strand shown
# Method in brief: as §1
# SPIC = target: T2, SPIC (Homo sapiens, UniProt Q8N5J4 1-248); conditions: protein: recombinant; tags: N-terminal GST; dsDNA, one strand shown
# T2 sequence: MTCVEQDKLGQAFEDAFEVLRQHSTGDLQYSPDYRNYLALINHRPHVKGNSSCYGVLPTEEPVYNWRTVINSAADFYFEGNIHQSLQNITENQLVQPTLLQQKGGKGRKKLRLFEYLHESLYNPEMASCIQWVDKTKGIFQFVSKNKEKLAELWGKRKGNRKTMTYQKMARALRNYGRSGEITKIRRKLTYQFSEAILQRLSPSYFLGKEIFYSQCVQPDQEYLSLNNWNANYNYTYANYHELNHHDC
# Method in brief: as §1
# ELK4 = target: T3, ELK4 (Homo sapiens, UniProt P28324-2 1-405); conditions: protein: recombinant; tags: N-terminal GST; dsDNA, one strand shown
# T3 sequence: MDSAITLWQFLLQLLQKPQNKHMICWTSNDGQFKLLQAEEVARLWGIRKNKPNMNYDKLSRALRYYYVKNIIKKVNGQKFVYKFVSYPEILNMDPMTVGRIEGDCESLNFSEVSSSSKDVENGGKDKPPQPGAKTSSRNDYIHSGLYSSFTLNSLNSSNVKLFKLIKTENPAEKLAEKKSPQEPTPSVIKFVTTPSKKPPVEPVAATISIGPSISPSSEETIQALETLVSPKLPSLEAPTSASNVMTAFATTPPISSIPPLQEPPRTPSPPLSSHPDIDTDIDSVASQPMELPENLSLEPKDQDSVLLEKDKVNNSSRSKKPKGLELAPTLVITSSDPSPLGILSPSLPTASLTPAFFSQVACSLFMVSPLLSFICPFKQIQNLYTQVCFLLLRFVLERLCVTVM
# Method in brief: as §1
# ETV2 = target: T4, ETV2 (Homo sapiens, UniProt O00321 1-342); conditions: protein: recombinant; tags: N-terminal GST; dsDNA, one strand shown
# T4 sequence: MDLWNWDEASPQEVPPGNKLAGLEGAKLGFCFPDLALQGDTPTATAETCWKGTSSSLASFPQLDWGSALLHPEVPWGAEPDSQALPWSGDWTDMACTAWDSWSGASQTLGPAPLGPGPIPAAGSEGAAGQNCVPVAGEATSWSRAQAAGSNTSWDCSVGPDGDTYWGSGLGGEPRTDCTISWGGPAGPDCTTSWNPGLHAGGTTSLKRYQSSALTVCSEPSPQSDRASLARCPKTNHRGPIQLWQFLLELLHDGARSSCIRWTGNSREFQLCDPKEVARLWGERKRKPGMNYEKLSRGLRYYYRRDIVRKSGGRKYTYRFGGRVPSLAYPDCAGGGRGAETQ
# Method in brief: as §1
# ELF3 = target: T5, ELF3 (Homo sapiens, UniProt P78545 1-371); conditions: protein: recombinant; tags: N-terminal GST; dsDNA, one strand shown
# T5 sequence: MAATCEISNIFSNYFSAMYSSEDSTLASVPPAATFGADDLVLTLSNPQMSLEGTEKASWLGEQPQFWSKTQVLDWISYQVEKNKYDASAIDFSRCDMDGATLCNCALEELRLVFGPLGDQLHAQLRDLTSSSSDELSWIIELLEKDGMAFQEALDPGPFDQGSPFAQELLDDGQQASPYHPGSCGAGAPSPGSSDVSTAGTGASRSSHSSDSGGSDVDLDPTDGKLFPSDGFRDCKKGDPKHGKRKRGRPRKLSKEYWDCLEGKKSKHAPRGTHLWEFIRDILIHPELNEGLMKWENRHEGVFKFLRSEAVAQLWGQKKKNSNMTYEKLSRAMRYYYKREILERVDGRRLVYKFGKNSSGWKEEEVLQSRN
# Method in brief: as §1
# CRX = CRX (Homo sapiens, UniProt O43186 1-299); conditions: protein: recombinant; tags: N-terminal GST; dsDNA, one strand shown
# Method in brief: as §1
# ETV3L = target: T6, ETV3L (Homo sapiens, UniProt Q6ZN32 1-361); conditions: protein: recombinant; tags: N-terminal GST; dsDNA, one strand shown
# T6 sequence: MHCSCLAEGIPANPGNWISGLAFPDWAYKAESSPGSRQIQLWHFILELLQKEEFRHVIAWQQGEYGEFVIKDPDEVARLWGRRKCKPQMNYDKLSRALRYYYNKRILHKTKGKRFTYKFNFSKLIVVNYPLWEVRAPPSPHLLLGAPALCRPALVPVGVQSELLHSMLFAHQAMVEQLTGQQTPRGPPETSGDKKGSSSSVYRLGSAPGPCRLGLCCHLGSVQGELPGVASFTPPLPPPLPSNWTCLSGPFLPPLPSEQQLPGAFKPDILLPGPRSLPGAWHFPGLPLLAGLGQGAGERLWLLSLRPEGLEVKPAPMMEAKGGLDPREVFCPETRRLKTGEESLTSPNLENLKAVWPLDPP
# Method in brief: as §1
# SPDEF = target: T7, SPDEF (Homo sapiens, UniProt O95238 1-335); conditions: protein: recombinant; tags: N-terminal GST; dsDNA, one strand shown
# T7 sequence: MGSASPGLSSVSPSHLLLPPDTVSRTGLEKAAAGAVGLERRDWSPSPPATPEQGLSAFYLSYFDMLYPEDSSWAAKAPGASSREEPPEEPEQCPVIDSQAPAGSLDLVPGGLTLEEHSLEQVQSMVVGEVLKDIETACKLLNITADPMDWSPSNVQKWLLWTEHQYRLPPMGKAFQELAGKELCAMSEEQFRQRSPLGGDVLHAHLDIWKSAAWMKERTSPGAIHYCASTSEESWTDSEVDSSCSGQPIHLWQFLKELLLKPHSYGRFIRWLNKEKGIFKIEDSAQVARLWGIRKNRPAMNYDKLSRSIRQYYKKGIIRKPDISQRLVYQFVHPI
# Method in brief: as §1
# ETV7 = target: T8, ETV7 (Homo sapiens, UniProt Q9Y603 1-341); conditions: protein: recombinant; tags: N-terminal GST; dsDNA, one strand shown
# T8 sequence: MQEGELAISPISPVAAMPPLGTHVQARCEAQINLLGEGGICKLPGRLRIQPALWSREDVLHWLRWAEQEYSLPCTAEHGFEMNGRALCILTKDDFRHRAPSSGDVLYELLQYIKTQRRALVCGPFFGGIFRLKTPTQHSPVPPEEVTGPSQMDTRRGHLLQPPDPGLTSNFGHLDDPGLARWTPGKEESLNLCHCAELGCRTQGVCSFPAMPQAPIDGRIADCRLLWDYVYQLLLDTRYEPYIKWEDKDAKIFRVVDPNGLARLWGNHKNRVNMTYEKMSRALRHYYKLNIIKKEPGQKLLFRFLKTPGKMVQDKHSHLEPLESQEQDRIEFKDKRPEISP
# Method in brief: as §1
# ELF5 = target: T9, ELF5 (Homo sapiens, UniProt Q9UKW6-2 1-255); conditions: protein: recombinant; tags: N-terminal GST; dsDNA, one strand shown
# T9 sequence: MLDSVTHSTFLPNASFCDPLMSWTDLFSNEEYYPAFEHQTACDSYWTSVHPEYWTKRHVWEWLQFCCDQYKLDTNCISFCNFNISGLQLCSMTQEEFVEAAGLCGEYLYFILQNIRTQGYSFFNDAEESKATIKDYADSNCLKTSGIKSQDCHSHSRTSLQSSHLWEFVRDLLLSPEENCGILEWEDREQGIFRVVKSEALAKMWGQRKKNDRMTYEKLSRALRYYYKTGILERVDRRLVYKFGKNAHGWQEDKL
# Method in brief: as §1
# ETV3 = target: T10, ETV3 (Homo sapiens, UniProt P41162-2 1-143); conditions: protein: recombinant; tags: N-terminal GST; dsDNA, one strand shown
# T10 sequence: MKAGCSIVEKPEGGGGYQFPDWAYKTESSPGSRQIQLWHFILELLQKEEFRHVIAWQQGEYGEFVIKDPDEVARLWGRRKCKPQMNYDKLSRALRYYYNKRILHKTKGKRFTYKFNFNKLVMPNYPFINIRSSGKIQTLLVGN
# Method in brief: as §1
# ETV6 = ETV6 (Homo sapiens, UniProt P41212 1-452); conditions: protein: recombinant; tags: N-terminal GST; dsDNA, one strand shown
# Method in brief: as §1
# ETV5, sequence (P41161 whole entry): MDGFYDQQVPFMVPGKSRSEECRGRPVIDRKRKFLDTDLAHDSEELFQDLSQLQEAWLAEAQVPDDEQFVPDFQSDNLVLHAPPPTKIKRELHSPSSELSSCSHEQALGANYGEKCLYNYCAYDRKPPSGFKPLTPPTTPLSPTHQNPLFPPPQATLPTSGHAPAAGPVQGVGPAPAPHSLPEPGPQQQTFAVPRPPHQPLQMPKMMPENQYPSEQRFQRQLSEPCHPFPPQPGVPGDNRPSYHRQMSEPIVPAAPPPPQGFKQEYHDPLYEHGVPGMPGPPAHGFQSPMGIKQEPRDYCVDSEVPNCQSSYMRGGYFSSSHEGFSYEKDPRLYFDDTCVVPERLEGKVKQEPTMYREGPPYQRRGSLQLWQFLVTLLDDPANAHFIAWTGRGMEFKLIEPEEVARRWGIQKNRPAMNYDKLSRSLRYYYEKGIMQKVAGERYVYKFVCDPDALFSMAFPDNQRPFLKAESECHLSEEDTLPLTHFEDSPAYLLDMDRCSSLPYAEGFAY
# CRX, sequence (O43186 whole entry): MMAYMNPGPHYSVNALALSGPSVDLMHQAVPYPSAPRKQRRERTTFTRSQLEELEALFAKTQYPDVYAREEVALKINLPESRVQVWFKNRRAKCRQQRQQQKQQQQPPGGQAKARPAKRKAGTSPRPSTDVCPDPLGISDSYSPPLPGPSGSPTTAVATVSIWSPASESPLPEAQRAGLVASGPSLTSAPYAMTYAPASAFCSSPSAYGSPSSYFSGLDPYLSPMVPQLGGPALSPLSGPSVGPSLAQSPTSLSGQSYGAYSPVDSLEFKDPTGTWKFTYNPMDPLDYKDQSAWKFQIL
# HSF1, sequence (Q00613 whole entry): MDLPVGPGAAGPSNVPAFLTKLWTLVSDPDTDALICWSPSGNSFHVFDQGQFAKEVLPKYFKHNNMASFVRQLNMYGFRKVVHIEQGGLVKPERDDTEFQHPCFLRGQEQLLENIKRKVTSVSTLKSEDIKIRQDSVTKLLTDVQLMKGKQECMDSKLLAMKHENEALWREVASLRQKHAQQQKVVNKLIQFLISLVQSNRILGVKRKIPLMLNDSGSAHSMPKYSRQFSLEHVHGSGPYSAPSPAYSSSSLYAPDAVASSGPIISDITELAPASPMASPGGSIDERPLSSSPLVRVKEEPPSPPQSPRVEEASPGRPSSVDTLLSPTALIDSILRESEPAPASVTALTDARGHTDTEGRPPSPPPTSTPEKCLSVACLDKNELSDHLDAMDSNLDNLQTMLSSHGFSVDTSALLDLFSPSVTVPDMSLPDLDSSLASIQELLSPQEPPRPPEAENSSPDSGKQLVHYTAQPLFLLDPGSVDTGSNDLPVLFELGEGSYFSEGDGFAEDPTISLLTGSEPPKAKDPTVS
# ETV6, sequence (P41212 whole entry): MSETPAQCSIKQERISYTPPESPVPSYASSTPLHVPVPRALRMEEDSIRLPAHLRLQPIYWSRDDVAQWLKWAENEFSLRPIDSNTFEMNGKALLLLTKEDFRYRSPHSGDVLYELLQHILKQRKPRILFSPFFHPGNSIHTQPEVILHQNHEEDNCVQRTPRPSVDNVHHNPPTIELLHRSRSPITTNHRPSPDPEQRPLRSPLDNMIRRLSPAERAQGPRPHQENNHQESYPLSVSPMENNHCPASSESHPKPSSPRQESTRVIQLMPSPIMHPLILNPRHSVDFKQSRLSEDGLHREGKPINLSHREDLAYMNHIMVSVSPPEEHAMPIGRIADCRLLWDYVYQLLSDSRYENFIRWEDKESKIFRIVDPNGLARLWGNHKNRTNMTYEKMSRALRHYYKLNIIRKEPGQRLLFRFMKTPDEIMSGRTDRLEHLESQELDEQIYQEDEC
sequence,measurement,setting,value
AAGGCT,binding signal,FEV,"1.05 fold enrichment (6-mer frequency, TF over GST control)"
same,binding signal,ETV5,"1.01 fold enrichment (6-mer frequency, TF over GST control)"
same,binding signal,HSF1,"1.1 fold enrichment (6-mer frequency, TF over GST control)"
same,binding signal,SPIC,"1.06 fold enrichment (6-mer frequency, TF over GST control)"
same,binding signal,ELK4,"1 fold enrichment (6-mer frequency, TF over GST control)"
same,binding signal,ETV2,"1.15 fold enrichment (6-mer frequency, TF over GST control)"
same,binding signal,ELF3,"1.02 fold enrichment (6-mer frequency, TF over GST control)"
same,binding signal,CRX,"1.43 fold enrichment (6-mer frequency, TF over GST control)"
same,binding signal,ETV3L,"1.02 fold enrichment (6-mer frequency, TF over GST control)"
same,binding signal,SPDEF,"1.04 fold enrichment (6-mer frequency, TF over GST control)"
same,binding signal,ETV7,"1.06 fold enrichment (6-mer frequency, TF over GST control)"
same,binding signal,ELF5,"1.06 fold enrichment (6-mer frequency, TF over GST control)"
same,binding signal,ETV3,"1.04 fold enrichment (6-mer frequency, TF over GST control)"
same,binding signal,ETV6,"1.02 fold enrichment (6-mer frequency, TF over GST control)"
